From PubChem BioAssay
USP30 block – inhibitors of human USP30 deubiquitinase; Ubiquitin carboxyl-terminal hydrolase 30 (Homo sapiens), Q70CQ3; purified USP30, Ub-rhodamine cleavage fluorescence; inhibition, % at 25 µM; actives 5.3% (n = 47,000)
USP17 block – inhibitors of human USP17 deubiquitinase; AID 1645855, 2021; actives 6.5% (n = 47,000); purified USP17, Ub-rhodamine cleavage fluorescence, 3 h; inhibition, % at 50 µM; Ubiquitin carboxyl-terminal hydrolase 17-like protein 5 (Homo sapiens), A8MUK1
USP28 inh – inhibitors of human USP28 deubiquitinase. inhibition, % at 25 µM. purified USP28, Ub-rhodamine cleavage fluorescence, 30 min. Ubiquitin carboxyl-terminal hydrolase 28 (Homo sapiens), Q96RU2. actives 3% (n = 47,000)
OTUD3 inh – inhibitors of human OTUD3 deubiquitinase | OTU domain-containing protein 3 (Homo sapiens), Q5T2D3 | purified OTUD3, Ub-rhodamine fluorescence, 2 h | inhibition, % at 25 µM | actives 0.7% (n = 47,000)
Target sequence (Q5T2D3 whole entry, looked up, the tested form may be a part): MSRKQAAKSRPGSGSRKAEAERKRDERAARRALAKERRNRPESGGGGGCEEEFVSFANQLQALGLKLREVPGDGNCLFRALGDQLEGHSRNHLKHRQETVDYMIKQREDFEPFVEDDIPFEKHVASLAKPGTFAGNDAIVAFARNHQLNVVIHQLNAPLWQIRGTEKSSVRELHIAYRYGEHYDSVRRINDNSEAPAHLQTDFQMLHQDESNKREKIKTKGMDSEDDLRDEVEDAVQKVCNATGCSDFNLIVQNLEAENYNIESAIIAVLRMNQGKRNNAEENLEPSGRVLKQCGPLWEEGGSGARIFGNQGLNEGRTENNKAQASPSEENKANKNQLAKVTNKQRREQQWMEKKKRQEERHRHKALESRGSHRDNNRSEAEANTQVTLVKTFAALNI
Hits are given with their value; - = inactive; . = not tested or not shown. Rows were chosen to be rich in hits. Some 11% of all compounds tested hit in one or more screens of this group. No stated cut-off is given here; in the data, active means inhibition above about 30%; inactive means the rest.

SMILES | USP30 block | USP17 block | USP28 inh | OTUD3 inh
Cc1ccc(CNC(=O)c2cc3occc3c(Nc3ccccc3)n2)cc1 | - | 49 | - | -
COc1cccc(CC(=O)N2CCCC(c3[nH]nc4nccnc34)C2)c1 (configuration not stated) | - | - | - | -
COC(=O)c1ccccc1NC(=O)c1ccc(S(=O)(=O)N2CCCC2)cc1 | 43 | - | - | -
c1ccc2c(c1)ccc1nnc(-c3ccc4c(c3)OCO4)n12 | 57.9 | 36.9 | 60.5 | -
CCOc1cc(N2CCOCC2)c(OCC)cc1NC(=O)c1ccccc1Oc1ccccc1 | - | - | - | -
CCCCCC1OC(=O)c2c(C)cccc2Oc2ccc(O)c(C=O)c2/C=C/C1O (configuration not stated) | 72.8 | 81.0 | 53.4 | 44.8
CCc1c(C)c(C#N)c2nc3ccccc3n2c1N1CCN(C2CCCC2)CC1 | - | 62 | - | -
Cn1c(=O)cc(C(=O)Nc2ccc(OC(F)(F)F)cc2)[nH]c1=O | - | - | - | -
CCc1ccccc1NC(=O)CN1CC[C@@H]2[C@@H](c3ccccc3)N(C(C)=O)C[C@]2(NC(C)=O)C1 | - | - | - | -
O=C(Nc1ccc(Cl)cc1)C1C2C=CC3(O2)C1C(=O)N(C1CC1)C3C(=O)NC1CCCCC1 (configuration not stated) | - | 36 | - | -
CN1C[C@H](C(N)=O)[C@@H](c2ccc(CN(C)C(=O)Cn3nnc4ccccc43)cc2)C1 | - | - | - | -
Cn1cc(S(=O)(=O)N2CCCCCC2)cc1C(=O)Nc1cccc(F)c1 | - | - | - | -
COc1cccc(-n2c(SCC(=O)N3CCc4ccccc43)nnc2-c2cccnc2)c1 | - | - | - | -
CC(C)c1cccc(NC(=O)c2nc(N3CCSCC3)c3cnn(C)c3n2)c1 | - | - | - | -
Cc1ccc(C(=O)C(C)OC(=O)c2cc3ccccc3oc2=O)cc1 (configuration not stated) | . | 47 | . | -
COC(=O)c1cccc(NC(=O)c2nc(C)n(C3CCN(C)CC3)c2C)c1 | - | - | - | -
Clc1ccccc1Cn1c(C2CCCO2)nc2ccccc21 (configuration not stated) | 31 | - | - | -
CCOc1ccc(S(=O)(=O)Nc2ccc[nH]c2=O)cc1 | - | 87.4 | - | -
CC(=O)Nc1cc2cc(-n3cccc3)ccc2oc1=O | - | 59.1 | - | -
O=C(O)c1c2c(nc3ccccc13)/C(=C/c1ccccc1F)CN(Cc1ccccc1)C2 | - | - | - | -
Cn1cc(S(=O)(=O)N2CCCCC2)cc1C(=O)N1CCCCC1 | - | - | - | -
Cc1cc(-c2cnc(N3CCCCC3)nc2C2CCN(c3cnccn3)CC2)on1 | 34 | - | - | -
CN(c1ccccc1)c1ccc2ccc(C(=O)NCCc3ccncc3)cn12 | - | - | - | -
Cc1ccc(-c2cc(-c3ccc(F)cc3)[nH]c(=O)c2C#N)cc1 | . | 67 | . | -
Nc1ncnc2sc(Nc3ccc([N+](=O)[O-])cc3)nc12 | 39 | 34 | 33 | -
SMILES | USP30 block | USP17 block | USP28 inh | OTUD3 inh
Cc1ccc(S(=O)(=O)N2CCOC23CCN(C(=O)c2ccccc2)CC3)cc1 | 33 | - | - | -
O=C(Cn1cc(-c2ccccc2)oc1=O)NCc1ccc(Cl)cc1 | 34.6 | 40.5 | - | -
O=C(Cn1c(=O)n(Cc2ccccc2)c(=O)c2cc(Cl)ccc21)c1cccc(C(F)(F)F)c1 | - | - | - | -
CC(=O)Nc1ccc(-c2nc(Cn3nc(C)cc3C)c(C)o2)cc1 | - | - | - | -
CSCCC(NC(=O)c1cccs1)c1nnc2ccccn12 (configuration not stated) | - | - | - | -
N#Cc1ccc(NC(=O)N2CCC(c3nc4c(nnn4Cc4ccc(F)cc4)c(=O)[nH]3)CC2)cc1 | 30.4 | 30.3 | - | -
Cc1noc(/C=C/c2sc3ccccc3c2Cl)c1[N+](=O)[O-] | - | - | - | -
Cc1ccc(Cn2nnc3c(=O)[nH]c(C4CCN(S(=O)(=O)c5ccc(S(=O)(=O)NC6CCCCC6)cc5)CC4)nc32)cc1 | - | - | - | -
CC(=O)Nc1nc2ccc(CCC(=O)Nc3ccc(C)c(F)c3)cc2s1 | - | - | - | -
COc1ccc2nc(C)cc(OCC(=O)Nc3cc(C)cc(C)c3)c2c1 | - | 35.9 | - | -
CC(=O)Nc1ccc(NC(=O)C2(c3ccc(Cl)cc3)CCC2)cc1 | - | 45.1 | - | -
COc1ccc(S(=O)(=O)N2CCCCC2)cc1NC(=O)c1ccc(N2CCCC2=O)cc1 | - | 50 | - | -
COc1ccccc1CNC(=O)CCn1c(=O)c2ccccc2n(Cc2cccc([N+](=O)[O-])c2)c1=O | - | - | - | -
Cc1nc2cc(-c3nccn3C)nn2c(N2CCC(O)(c3ccccc3F)CC2)c1C | - | 33.8 | - | -
O=C(CN1CCOCC1)Nc1nc(-c2ccc3c(c2)CCN3C(=O)C2CC2)cs1 | - | - | - | -
Cc1ccc(NC(=O)CSc2nc3ncccc3[nH]2)c(C)c1 | - | - | - | -
CS(=O)(=O)c1ccc2nc(NC(=O)C3CC(=O)N(Cc4ccc(F)cc4)C3)sc2c1 (configuration not stated) | - | - | - | -
CC(C)C(=O)Nc1nc2ccc(CCC(=O)NCc3ccc4c(c3)OCO4)cc2s1 | 38 | - | - | -
COc1ccccc1CNC(=O)c1cc(OCc2ccccc2)nc2ccccc12 | . | 57.1 | . | -
O=C(c1c(F)cccc1F)N1CCC(c2nc3c(nnn3Cc3ccc(F)cc3)c(=O)[nH]2)CC1 | - | - | - | -
Nc1ccc(NC(=O)c2cc3c(s2)CCC3)cc1[N+](=O)[O-] | - | 58 | 31 | -
COc1ccc(NS(=O)(=O)c2cc(OC)ccc2NC(=O)c2cc3c(s2)CCC3)cc1 | - | 30.9 | - | -
Cc1cc(-c2cnc(N3CCCCC3)nc2C2CCN(c3ncccn3)CC2)on1 | - | - | - | -
Cc1cc(=O)n2c3c(c4c(cc13)c(CO)cc(=O)n4C)OC2 | - | 85 | - | -
O=C(CC(=O)c1c(F)cccc1F)c1ccccc1O | 30 | - | - | -
SMILES | USP30 block | USP17 block | USP28 inh | OTUD3 inh
CCCCCc1cc(O)c2c(ccc3c(O)c4c(cc32)C(C)(C)c2cc(O)cc(O)c2C4=O)c1 | - | 31 | - | -
c1csc(-c2nc(NCC3CCCO3)c3ccccc3n2)c1 (configuration not stated) | - | 31.4 | - | -
CCOc1ncccc1C(=O)Nc1ccc2nc(C)[nH]c2c1 | - | - | - | -
O=C(CCCc1c[nH]c2ccccc12)N1CCN(S(=O)(=O)c2ccc(F)cc2)CC1 | 40.6 | - | - | -
COc1ccc(N2C(=O)CSC2CCCN(C)C)c(OC)c1 (configuration not stated) | - | - | - | -
CCOc1ccccc1C(=O)[C@@H]1[C@@H]2CCCN2[C@]2(C(=O)Nc3c2ccc(C)c3C)[C@@]12C(=O)Nc1ccccc12 | - | - | - | -
CCCc1nc2sc3c(N(CC)CC)ncnc3c2c2c1CCC2 | - | - | 52 | -
CC(C)(O)C1Cc2cc(C(=O)O)ccc2O1 (configuration not stated) | - | - | - | -
